According to PubChem BioAssay (NCI):
This is part of a sample that, as a whole, favours compounds with a hit. Of some 79,000 tested, about 15% had one in any assay. Unmarked numbers belong to inactive results. The source made the active and inactive calls. No stated cut-off is given here; in the data, active means growth inhibition above about 70%; inactive means the rest.

Experiment: NCI Yeast Anticancer Drug Screen. Data for the mlh1 rad18 strain (AID 175)
Details: S. cerevisiae mlh1 rad18 strain growth inhibition, active compounds read high
Protocol: Growth inhibition of yeast strains with defined genetic alterations is measured as a screen for potential anti-cancer activity. Selected strains with alterations in DNA damage repair or cell cycle control were exposed to compounds and growth inhibition was measured relative to vehicle treated controls. The strain used in this assay is mlh1 rad18

[1] = at 5.0 µM (retest, dose inferred, filed as 0.5)
[2] = at 50.0 µM (retest, dose inferred, filed as 5.0)

| SMILES | growth inhibition [1] | growth inhibition [2] | growth inhibition (at 50.0 µM) |
| --- | --- | --- | --- |
| O=Cc1ccc2c(c1)C(=O)c1ccccc1C2=O | 10% | 61% | 67.8% |
| O=[N+]([O-])/C=C/c1cc(Cl)c(/C=C/[N+](=O)[O-])cc1Cl | 16% | 77% (active) | 56.4% |
| CCN(CC)CCNc1ccc2ncn3c4cc(OC)c(OC)c(=O)c4c(O)c1c23 | 38% | -10% | 20.3% |
| CCCOC(=O)C(F)C(Br)C(=O)OCCC (configuration not stated) | 93% (active) | 98% (active) | 89% (active) |
| Oc1ccc2c(c1)C(O)CCCC2 (configuration not stated) | 87% (active) | 99% (active) | 86.8% (active) |
| O=[N+]([O-])c1ccc2c(c1)/C(=N/N=C1c3ccccc3Cc3ccccc31)c1cc([N+](=O)[O-])cc([N+](=O)[O-])c1-2 | 27% | 96% (active) | 82.5% (active) |
| O=C(/C=C/c1cc(Cl)cc(Cl)c1O)c1cccc(O)c1 | 46% | 97% (active) | 92.7% (active) |
| CC(C)(CCCCC(C)(C)[N+](C)(C)C)[N+](C)(C)C | 10% | 35% | 91.5% (active) |
| Cc1ccc2c3ccc4c(c3n(C)c2c1)C(=O)C=CC4=O | 21% | 77% (active) | 68% |
| CCCCN(CCCC)CCC(O)c1cc2c(Cl)cc(Cl)cc2c2cc(C(F)(F)F)ccc12 (configuration not stated) | 62% | 97% (active) | 82.8% (active) |
| NNC(=O)CCc1cc2ccccc2c2ccccc12 | 45% | 98% (active) | 98.5% (active) |
| Cc1csc(=S)n1OC(=O)NC1CCCCC1 | 97% (active) | 98% (active) | 92.1% (active) |
| C=C(C(=C)n1nnc(C(=O)OC)c1C(=O)OC)n1nnc(C(=O)OC)c1C(=O)OC | -2% | 48% | 59.5% |
| CC(C)(C)[Si](C)(C)OCC1CCC(n2cnc3c(NC(=O)c4ccccc4)ncnc32)O1 (configuration not stated) | -5% | 47% | 80.9% (active) |
